PubChem BioAssay
Several values for one entry are separate records, joined by “and”; a condition that tells them apart may be missing. Identical values can stand only once. Records with an inconclusive call do not appear. Activity calls are given as the source filed them.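 The calls were made as follows, unless noted: active = normalized viability below 100% at a tested concentration; inactive = the rest.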

What was measured:
[1] = viability loss in pontine glioma line – cell-based, SU-DIPG-XXV, MIPE5.0, CellTiter-Glo, qHTS, dose response (AID 1347065; cut-off not given, nearly all actives have AC50 up to about 26 µM;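 also: cells exposed to compound for 48 hours before ATP readout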); details: CellTiter-Glo ATP luminescence
[2] = SU-DIPG-VI glioma cell viability, MIPE4.0 library, CellTiter-Glo luminescence, qHTS (AID 1347066; cut-off not given, nearly all actives have AC50 up to about 30 µM;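 also: cells exposed to compound for 48 hours before readout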); details: CellTiter-Glo ATP luminescence
[3] = SU-DIPG-XXV glioma cell viability, MIPE5.0 library, qHTS (AID 1347068; cut-off not given, nearly all actives have IC50 up to about 30 µM)
[4] = phospholipid biosynthesis inhibitors in animal cells, primary screen, cell-based, LOPAC library, screen 4 (AID 1347384; call rule not given here); details: phospholipid biosynthesis inhibition screen, at 10 µM
[5] = survival rescue of mitochondrial mutant cells in low glucose, primary screen, MELAS cybrids, Rieske KO mouse fibroblasts, CellTiter-Glo (AID 1508586;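 active = mean z-score across replicates of 1.96 or higher in either the MELAS or the Rieske mutant cell line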;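 also: z relative to plate mean and SD of compound and empty wells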)
[6] = viability rescue of complex I mutant cybrids, primary screen, cell-based, galactose medium, ATP luminescence (AID 1645843;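 active = z-score of at least 1.8 in each of two replicates, scored against plate mean and spread of sample wells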;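 also: positive z means more ATP and so rescue of galactose-driven cybrid death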); details: complex I mutant cybrid cells, 72 h, stronger effect = higher value
[7] = JHH-DIPG-1 glioma cell viability, MIPE5.0 library, CellTiter-Glo luminescence, qHTS (AID 1347067; cut-off not given, nearly all actives have AC50 up to about 26 µM;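 also: cells exposed to compound for 48 hours before readout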); details: JHH-DIPG-1 glioma viability, CellTiter-Glo ATP luminescence
[8] = inhibitors of Cryptococcus chitosan production, flow cytometry, Cibacron Brilliant Red staining (AID 1347148; call rule not given here;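 also: compound exposure lasted three days at 37 degrees C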); details: Cryptococcus neoformans chitosan, stronger effect = lower value; at 10 µM unless noted
[9] = ovarian cancer cell viability with rucaparib, profiling panel, oncology-focused library, rucaparib conditional (AID 1508598); details: patient-derived ovarian cancer cells, CellTiter-Glo viability, 144 h, stronger effect = lower value
[10] = molecular target: Mitogen-activated protein kinase 7 (Homo sapiens) (UniProt Q13164); assay: ERK5 transactivation activators in reporter cells, primary screen, cell-based, HTS (AID 1508626;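 active = luciferase signal above three times the same-plate solvent-only control wells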;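 also: luciferase driven by Gal4-ERK5 fusion binding five Gal4 sites before minimal TATA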); details: HeLa Gal4-ERK5 transactivation, 18 h, at 5 µM, stronger effect = higher value
Mitogen-activated protein kinase 7 (Homo sapiens), sequence (Q13164 whole entry, looked up, the tested form may be a part): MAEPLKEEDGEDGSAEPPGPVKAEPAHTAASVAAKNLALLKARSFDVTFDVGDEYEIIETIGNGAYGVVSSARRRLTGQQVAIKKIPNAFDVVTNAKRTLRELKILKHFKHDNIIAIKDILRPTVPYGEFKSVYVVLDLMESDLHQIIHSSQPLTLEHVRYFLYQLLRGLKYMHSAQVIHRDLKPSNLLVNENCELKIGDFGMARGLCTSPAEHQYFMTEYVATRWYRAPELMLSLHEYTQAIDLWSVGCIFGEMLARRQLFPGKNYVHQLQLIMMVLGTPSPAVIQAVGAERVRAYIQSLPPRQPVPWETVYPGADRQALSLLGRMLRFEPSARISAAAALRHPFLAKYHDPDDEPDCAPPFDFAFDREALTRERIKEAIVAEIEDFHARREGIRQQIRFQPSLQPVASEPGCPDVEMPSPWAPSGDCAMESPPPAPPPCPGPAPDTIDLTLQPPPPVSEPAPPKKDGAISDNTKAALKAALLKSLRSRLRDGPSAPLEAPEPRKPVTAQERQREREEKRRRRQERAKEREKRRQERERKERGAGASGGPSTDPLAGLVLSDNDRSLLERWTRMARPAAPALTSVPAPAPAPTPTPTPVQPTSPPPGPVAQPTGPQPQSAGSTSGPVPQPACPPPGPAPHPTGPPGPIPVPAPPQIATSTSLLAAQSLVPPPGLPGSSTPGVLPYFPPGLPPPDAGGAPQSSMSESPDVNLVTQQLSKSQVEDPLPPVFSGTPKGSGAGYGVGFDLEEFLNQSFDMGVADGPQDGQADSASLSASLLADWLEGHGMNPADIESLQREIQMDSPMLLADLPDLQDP

[11] = LFS_MB_P medulloblastoma growth inhibition, cell-based, chromothripsis tumors, cisplatin or BGB combos (AID 1671449; in the data active = inhibition above about 80%;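 also: cells exposed for 96 hours; 0% = vehicle DMSO and 100% = killing by high DMSO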); details: LFS_MB_P medulloblastoma cells
[12] = HDN33 neuroblastoma growth inhibition, cell-based, chromothripsis tumors, cisplatin or BGB combos (AID 1671450; in the data active = inhibition above about 80%;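 also: cells exposed to compound for four days; 0% = vehicle DMSO and 100% = cell killing by high DMSO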); details: HDN33 neuroblastoma cells, stronger effect = higher value
[13] = ICB984 medulloblastoma cell growth inhibition, synergistic combos for chromothripsis tumors, cisplatin or BGB combos (AID 1671451; call rule not given here;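 also: cells exposed for 96 hours before readout; 0% = vehicle DMSO and 100% = killing by high DMSO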); details: ICB984 medulloblastoma cells, drug combinations, stronger effect = higher value
[14] = LFS_MB_1R medulloblastoma cell growth inhibition, synergistic combos for chromothripsis tumors, cisplatin or BGB combos (AID 1671452; in the data active = inhibition above about 80%;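 also: cells exposed for 96 hours before readout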); details: LFS_MB_1R medulloblastoma cells, stronger effect = higher value
[15] = HTB85 osteosarcoma cell growth inhibition, synergistic combos for chromothripsis tumors, BGB or cisplatin IC20 combos (AID 1671453; in the data active = inhibition above about 80%;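 also: cells exposed for 96 hours before readout; 0% = vehicle DMSO and 100% = high DMSO killing control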); details: HTB85 osteosarcoma cells, drug combinations, stronger effect = higher value
[16] = CRL2098 osteosarcoma cell growth inhibition, synergistic combos for chromothripsis tumors, BGB or cisplatin IC20 combos (AID 1671454; in the data active = inhibition above about 80%;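 also: cells exposed for 96 h before readout; 0% = vehicle DMSO and 100% = killing by high DMSO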); details: CRL2098 osteosarcoma cells, drug combinations, stronger effect = higher value
[17] = HD-MB03 medulloblastoma cell growth inhibition, synergistic combos for chromothripsis tumors, BGB or cisplatin IC20 combos (AID 1671455; in the data active = inhibition above about 83%;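 also: 0% = vehicle DMSO and 100% = high DMSO as cytotoxic control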); details: HD-MB03 medulloblastoma cells, stronger effect = higher value
[18] = MELAS cybrid survival, CellTiter-Glo 48 h, stronger effect = higher value
[19] = Rieske KO mouse fibroblast survival, CellTiter-Glo 72 h
[20] = measured here: combination with BGB IC40, at 0.05 µM

CN(CCOc1ccc(NS(C)(=O)=O)cc1)CCc1ccc(NS(C)(=O)=O)cc1
outcome [1]: inactive | outcome [2]: inactive | outcome [3]: inactive | outcome [4]: inactive | z-score [5, 18]: -0.0974 (inactive) and 0.133 (inactive) and -0.631 (inactive) | z-score [5, 19]: -0.727 and -0.208 and -0.315 | z-score [6]: 0.355 (inactive) and 0.06 (inactive) and 0.77 (inactive)

O=c1c(O)c(-c2ccc(O)c(O)c2)oc2cc(O)cc(O)c12
outcome [1]: inactive | outcome [7]: inactive | outcome [3]: inactive | fold fluorescence [8]: 2.95 [at 165.4 µM] (active) | outcome [4]: inactive | z-score [5, 18]: -0.4 (inactive) and -0.42 (inactive) | z-score [5, 19]: -1.01 and 0.378 | viability ([9]; at 0.000305 µM, OCI-C5x cells, with rucaparib 10 µM, 100% = cells with rucaparib alone): 118% (inactive) | viability ([9]; at 0.000305 µM, OCI-C5x cells, without rucaparib): 113% (inactive) | viability ([9]; at 0.000305 µM, OCI-P5x cells, with rucaparib 20 µM, 100% = cells with rucaparib alone): 92% (active) | viability ([9]; at 0.000305 µM, OCI-P5x cells, without rucaparib): 92.3% (active) | viability ([9]; at 0.00122 µM, OCI-C5x cells, with rucaparib 10 µM, 100% = cells with rucaparib alone): 122% (inactive) | viability ([9]; at 0.00122 µM, OCI-C5x cells, without rucaparib): 119% (inactive) | viability ([9]; at 0.00122 µM, OCI-P5x cells, with rucaparib 20 µM, 100% = cells with rucaparib alone): 97.3% (active) | viability ([9]; at 0.00122 µM, OCI-P5x cells, without rucaparib): 102% (inactive) | viability ([9]; at 0.00488 µM, OCI-C5x cells, with rucaparib 10 µM, 100% = cells with rucaparib alone): 117% (inactive) | viability ([9]; at 0.00488 µM, OCI-C5x cells, without rucaparib): 129% (inactive) | viability ([9]; at 0.00488 µM, OCI-P5x cells, with rucaparib 20 µM, 100% = cells with rucaparib alone): 104% (inactive) | viability ([9]; at 0.00488 µM, OCI-P5x cells, without rucaparib): 105% (inactive) | viability ([9]; at 0.0195 µM, OCI-C5x cells, with rucaparib 10 µM, 100% = cells with rucaparib alone): 127% (inactive) | viability ([9]; at 0.0195 µM, OCI-C5x cells, without rucaparib): 125% (inactive) | viability ([9]; at 0.0195 µM, OCI-P5x cells, with rucaparib 20 µM, 100% = cells with rucaparib alone): 105% (inactive) | viability ([9]; at 0.0195 µM, OCI-P5x cells, without rucaparib): 105% (inactive) | viability ([9]; at 0.0781 µM, OCI-C5x cells, with rucaparib 10 µM, 100% = cells with rucaparib alone): 114% (inactive) | viability ([9]; at 0.0781 µM, OCI-C5x cells, without rucaparib): 125% (inactive) | viability ([9]; at 0.0781 µM, OCI-P5x cells, with rucaparib 20 µM, 100% = cells with rucaparib alone): 105% (inactive) | viability ([9]; at 0.0781 µM, OCI-P5x cells, without rucaparib): 109% (inactive) | viability ([9]; at 0.313 µM, OCI-C5x cells, with rucaparib 10 µM, 100% = cells with rucaparib alone): 111% (inactive) | viability ([9]; at 0.313 µM, OCI-C5x cells, without rucaparib): 127% (inactive) | viability ([9]; at 0.313 µM, OCI-P5x cells, with rucaparib 20 µM, 100% = cells with rucaparib alone): 101% (inactive) | viability ([9]; at 0.313 µM, OCI-P5x cells, without rucaparib): 112% (inactive) | viability ([9]; at 1.25 µM, OCI-C5x cells, with rucaparib 10 µM, 100% = cells with rucaparib alone): 111% (inactive) | viability ([9]; at 1.25 µM, OCI-C5x cells, without rucaparib): 125% (inactive) | viability ([9]; at 1.25 µM, OCI-P5x cells, with rucaparib 20 µM, 100% = cells with rucaparib alone): 103% (inactive) | viability ([9]; at 1.25 µM, OCI-P5x cells, without rucaparib): 107% (inactive) | viability ([9]; at 5 µM, OCI-C5x cells, with rucaparib 10 µM, 100% = cells with rucaparib alone): 109% (inactive) | viability ([9]; at 5 µM, OCI-C5x cells, without rucaparib): 120% (inactive) | viability ([9]; at 5 µM, OCI-P5x cells, with rucaparib 20 µM, 100% = cells with rucaparib alone): 90.4% (active) | viability ([9]; at 5 µM, OCI-P5x cells, without rucaparib): 107% (inactive) | luciferase signal [10]: 72 AU (inactive) | z-score [6]: -0.695 (inactive) and -0.855 (inactive) | inhibition ([11]; at 0.5 µM, stronger effect = higher value): -5.93% (inactive) | inhibition ([11]; measured here: combination with BGB IC20, at 0.005 µM): 17% | inhibition ([11]; measured here: combination with BGB IC40, at 0.005 µM): 13.5% | inhibition [11, 20]: 25.1% | inhibition ([11]; measured here: combination with cisplatin, at 0.5 µM, stronger effect = higher value): -24.2% | inhibition ([11]; measured here: combination with cisplatin, at 5 µM, stronger effect = higher value): 20.2% | inhibition ([12]; BGB combo, at 5 µM): -9.66% | inhibition ([12]; at 0.5 µM): -7.52% (inactive) | inhibition ([12]; cisplatin combo, at 5 µM): 10.5% | inhibition ([12]; measured here: with BGB IC20 combination, at 0.5 µM): -21.2% | inhibition ([12]; measured here: with cisplatin IC20 combination, at 0.5 µM): 12.4% | inhibition ([12]; single agent, at 5 µM): -15.2% | inhibition ([13]; BGB IC20 combo, at 0.005 µM): 14% | inhibition ([13]; BGB IC40 combo, at 0.005 µM): -3.66% | inhibition ([13]; BGB IC40 combo, at 0.05 µM): -21.1% | inhibition ([13]; at 0.5 µM): 2.09% (inactive) | inhibition ([13]; cisplatin combo, at 0.05 µM): -21.1% | inhibition ([13]; cisplatin combo, at 0.5 µM): -0.46% | inhibition ([13]; cisplatin combo, at 5 µM): -2.17% | inhibition ([13]; measured here: 5 uM single agent, at 5 µM): 2.61% | inhibition ([14]; at 0.5 µM): -24.6% (inactive) | inhibition [14, 20]: 7.65% | inhibition ([14]; measured here: combination with cisplatin, at 0.5 µM): -39% | inhibition ([14]; measured here: combination with cisplatin, at 5 µM): -2.19% | inhibition ([15]; at 0.5 µM): -16.3% (inactive) | inhibition ([15]; measured here: with BGB IC20, at 0.5 µM): -21.8% | inhibition ([15]; measured here: with BGB IC20, at 5 µM): -1.29% | inhibition ([15]; measured here: with cisplatin IC20, at 0.5 µM): -33.8% | inhibition ([15]; measured here: with cisplatin IC20, at 5 µM): -25% | inhibition ([15]; single agent, at 5 µM): -18.2% | inhibition ([16]; at 0.5 µM): -28.1% (inactive) | inhibition ([16]; measured here: combination with BGB at IC20, at 0.5 µM): -37.5% | inhibition ([16]; measured here: combination with cisplatin at IC20, at 0.5 µM): -36.5% | inhibition ([17]; at 0.5 µM): -8.42% (inactive) | inhibition ([17]; measured here: combo with BGB at IC20, at 0.5 µM): -5.54% | inhibition ([17]; measured here: combo with cisplatin at IC20, at 0.5 µM): -14%
